Screens as filed in PubChem BioAssay.
PNC assembly inh: blocks assembly of the perinucleolar compartment; PC3M PTB-GFP, PNC prevalence imaging, 16 h; stronger effect = lower value; activity change (PNC), negative = inhibition, % at 10 µM; 3.1% of 140,000 active;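 active means readout at or below -70, meaning at least 70% loss of cells showing the perinucleolar compartment, a nuclear body marking cancer cells; inconclusive means readout between -30 and a set limit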
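PC3M cells stably expressing PTB-GFP, 750–1000 cells/well, treated 16 h at 37 °C with compound (23 nl of library stock), in duplicate. After paraformaldehyde fixation and Hoechst stain, imaged at 20x; PNC prevalence scored by image analysis.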
ALOX12 inhib: 12-hLO (ALOX12) enzyme inhibition | P18054 | purified 12-hLO, xylenol orange hydroperoxide absorbance | Potency, µM (titrated, usually from 57.1 µM), most hits filed as inhibitors | 0.12% of 150,000 active | AID 1452; further: nearly all actives have a fitted effect of over 55% in size
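Xylenol orange chromogenic assay: hydroperoxide from 12hLO oxidises Fe(II), giving red-shifted Fe(III)-XO absorbance. Conditions: 150 nM enzyme, 40 uM arachidonic acid, 25 mM Hepes pH 7.0, 0.01% Triton X-100, 30 min, room temperature.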
15-hLO-2 inh: inhibitors of human 15-lipoxygenase 2 (ALOX15B). purified 15hLO-2, xylenol orange hydroperoxide absorbance. Potency, µM (highest dose often 57.1 µM), actives largely listed as inhibitors. 0.56% of 110,000 active; further: nearly all actives have a fitted effect of over 60% in size
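Purified human 15hLO-2 (50 nM final) preincubated with compounds 15 min at room temperature in 25 mM Hepes pH 7.5, 0.01% Triton X-100, then 45 uM arachidonic acid added for 90 min; hydroperoxide detected via ferrous/xylenol orange, 573/405 nm absorbance ratio.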
IMPase Li inh: cell-permeable IMPase inhibitors with lithium potentiation; CHO-M1 cells, IP1 TR-FRET (IP-One), carbachol + lithium; Potency, µM (top dose mostly 59.4 µM), usual class: inhibitors; 0.35% of 210,000 active; AID 1457;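 further: IP1 builds up when IMPase is blocked and the TR-FRET signal falls; nearly all actives have a fitted effect of over 50% in size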
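Test compounds were applied to CHO-M1 cells previously cultured for 16–30 h at 2000 per well. A small lithium amount accompanied them; after 30 min at 37C, IP1 was quantified by TR-FRET.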
IMPase cell inh: cell-permeable inhibitors of inositol monophosphatase (IMPase). inhibition (IP1 accumulation), % at 46.1 µM. 120,000 tested, under 10 active. CHO-M1 cells, IP1 accumulation, HTRF TR-FRET ratio; active means well fitted curve in the direction sought with a large enough effect in the signal ratio, not every such curve was filed as active; inconclusive means small, poorly fitted or top-dose-only effect, or a change in a side signal; inactive means no such curve, though single readings can be large or run the other way; the % refers to the signal ratio;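 further: cells stimulated with carbachol in lithium chloride buffer; higher means more IMPase inhibition seen as more IP1 and lower FRET ratio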
Target sequence (P97697 whole entry, looked up): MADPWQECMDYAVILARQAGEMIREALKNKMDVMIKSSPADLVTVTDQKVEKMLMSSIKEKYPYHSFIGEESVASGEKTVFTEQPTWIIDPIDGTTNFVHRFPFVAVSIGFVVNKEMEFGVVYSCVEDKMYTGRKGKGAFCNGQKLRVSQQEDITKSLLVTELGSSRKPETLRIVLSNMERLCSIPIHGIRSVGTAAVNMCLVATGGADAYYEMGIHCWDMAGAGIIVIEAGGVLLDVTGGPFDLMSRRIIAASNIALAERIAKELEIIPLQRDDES
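In this qHTS, compounds (final up to 46 uM) act on CHO-M1 cells that are then activated through the M1 receptor with carbachol, in pH 7.4 buffer containing 50 mM LiCl, for 30 min. IP1 accumulation is quantified by the IP-One immunoassay.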
Numbers stand for hits; n = inactive; u = inconclusive; x = no result given; [ ] = another dose, or the depositor's remark. Only a selection was taken, and hits are over-represented in it overall. Unless noted, the call rests on the fitted dose curve; in most records, active means well fitted curve in the direction sought with a large enough effect; inconclusive means small, poorly fitted or top-dose-only effect, or another doubt; inactive means no such curve, though single readings can be large; an effect the other way counts as inactive or inconclusive.

SMILES	PNC assembly inh	ALOX12 inhib	15-hLO-2 inh	IMPase Li inh	IMPase cell inh
CCOc1ccc(NC(=O)c2cc3c(=O)n(C)c4ccccc4c3n2C)cc1	n	n	n	7.9µM	n
CCC(Sc1ncnc2sc3c(c12)CCCC3)C(=O)OCC(C)C (stereo not given)	x	x	x	x	n
Cc1ccc(C(C(=O)NC2CCCCC2)N2CCCC2)cc1 (stereo not given)	-112	n	n	n	u
COC(=O)C(C(=O)OC)C(Cc1cc(F)cc(F)c1F)NC=O (stereo not given)	x	x	x	n	x
O=C(Nc1ccc(Cl)cc1)C1CCC(=O)N1Cc1ccccc1Cl (stereo not given)	-90	n	n	n	n
CCN(CC)S(=O)(=O)c1ccc(-c2nnc(SCC(=O)Nc3nc(C)cs3)o2)cc1	-106.2	n	n	n	n
O=C(COC(=O)c1cc(-c2ccccc2Cl)nc2ccccc12)Nc1ncc(C(F)(F)F)cc1Cl	n	n	x	10µM	u
O=C(NNS(=O)(=O)c1ccccc1)c1cnn(-c2ccccc2)c1-n1cccc1	n	n	x	n	n
COc1cc(NC(=O)c2cc(Cl)c(OC)c(Cl)c2)ccc1NC(=O)c1cc2ccccc2o1	x	x	x	x	n
O=C(O)/C=C\c1ccc(O)c(O)c1	x	n	n	n	n
COc1ccccc1Nc1ccc([N+](=O)[O-])cc1N	n	n	x	n	x
O=C(NCc1ccccn1)c1cc(-c2ccccc2Cl)nc2ccccc12	-88	n	x	n	x
CCCS(=O)(=O)N1CCCC(C(=O)NCCc2ccc(OC)c(OC)c2)C1 (stereo not given)	-92	n	n	n	n
CCOC(=O)N1CCN(c2cc(NCCO)c([N+](=O)[O-])c3nonc23)CC1	x	x	x	n	x
N/C(COc1ncn(-c2ccccc2)n1)=N\S(=O)(=O)c1ccc(Cl)cc1Cl	x	x	x	n	x
O=[N+]([O-])c1ccc(S(=O)(=O)Cc2ccccc2)c2nonc12	x	u	u	n	x
CCNc1nc2c(c(=O)[nH]c(=O)n2C)n1CC(C)C	n	n	n	n	n
CCCn1c(NC(=O)c2ccc(F)cc2)nc2ccccc21	x	x	x	n	x
COc1ccccc1N1CCN(CC(O)COc2ccc(C)cc2C(C)(C)C)CC1 (stereo not given)	x	x	x	x	n
O=C(O)CN(c1ccccc1)C1SC(=O)NC1=O (stereo not given)	n	n	n	n	n
O=C(c1ccccc1)N(Cc1cccnc1)C1(C(=O)Nc2ccccc2)CCCCC1	-110	n	x	n	x
Cc1onc(-c2ccccc2)c1C(=O)NC(=S)NNC(=O)c1ccccc1O	-95	n	x	n	x
CC1Cc2cc(/C(O)=C3/C(=O)C(=O)N(CCN4CCOCC4)C3c3cccc(Cl)c3)ccc2O1 (stereo not given)	u	n	n	6.3µM	u
S=C(Nc1cccnc1)Nc1ccccc1Br	x	x	x	n	x
CC(NCc1ccc(-c2ccccc2)cc1)C(O)c1ccccc1 (stereo not given)	-118	n	x	n	x
SMILES	PNC assembly inh	ALOX12 inhib	15-hLO-2 inh	IMPase Li inh	IMPase cell inh
CCCCCCCCCCCCC/C=C/[C@@H](O)C(CO)NC(C)=O (stereo not given in full)	x	n	x	n	x
Cc1nc(NC(=O)C2CC3CCCC(C2)C3=O)sc1C (stereo not given)	-122	n	n[2.29 µM]	n	n
CCC(=O)/C=C/C1C(C)=CCCC1(C)C (stereo not given)	x	n	n	n	x
CCOc1cccc(-c2nnc(SCC(=O)Nc3cc(OC)cc(OC)c3)n2N)c1	u	n	n	25µM	n
COc1ccc(C2C(C(=O)NCc3ccccn3)c3ccccc3C(=O)N2C)cc1OC (stereo not given)	-88	n	n	n	n
O=C1CCCCCN1CP(=O)(O)CCc1ccccc1	n	n	n	n	n
Cc1csc(NC(=O)c2nc3nc(C)cc(C)n3n2)n1	-95.4	n	n	n	n
CN1CCN(c2ncc3nc(-c4cn(C)c5ccccc45)c(=O)n(CCC#N)c3n2)CC1	x	x	n	n	x
CC[n+]1c(/C=C2/C=C(C)CC(C)(C)C2)sc2ccc(OC)cc21	n	n	25µM	n	n
O=S(=O)(c1ccc(Br)cc1)N1CCCC1c1nc2ccccc2s1 (stereo not given)	-100.0	n	x	n	n
O=C1OC2(c3cc(Br)c(O)c(Br)c3Oc3c2cc(Br)c(O)c3Br)c2c(Cl)c(Cl)c(Cl)c(Cl)c21	x	n	u	u	x
